About 83,000 compounds went through this panel and 20% of them were active in at least one assay; those are over-represented in the sample as a whole.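 Values shown are percent growth following 48 h exposure of cells in 96-well plates to a single concentration of compound; below 10 was considered active.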 A number with no mark means an inactive call. The source made the active and inactive calls.

Some test systems named below: HCT-15 colon; HT29 colon; SNB-75 CNS; SNB-19 CNS; U251 CNS; PC-3 prostate; SK-MEL-5 melanoma; UACC-62 melanoma; LOX IMVI melanoma; SK-MEL-28 melanoma; SK-MEL-2 melanoma; EKVX NSCLC; SN12C renal; UO-31 renal; TK-10 renal; ACHN renal; CAKI-1 renal; A498 renal; CCRF-CEM leukemia; MOLT-4 leukemia.
Common to all, as to experiment: NCI-60 one-dose screen, 48 h (100 = growth as untreated, 0 = no growth, -100 = all killed)
What all share (settings): 10 µM unless noted

Consider `COc1cccc(O)c1/C=C(/C)c1ccc2c(OC)cccc2[o+]1`, for which the growth in the assay with HCT-15 colon is 95.1%; in the assay on HT29 colon it was 118%; in the assay on SNB-75 CNS, 97.1%; in the assay with SNB-19 CNS it was 103%; in the assay with U251 CNS it was 106%; in the assay with PC-3 prostate it was 97.5%. Further, the growth was 105% in the assay on SK-MEL-5 melanoma; 93.7% in the assay on UACC-62 melanoma; 83.9% with LOX IMVI melanoma; 101% with SK-MEL-28 melanoma; 107% in the assay on SK-MEL-2 melanoma; 96.5% in the assay with EKVX NSCLC. The growth was 99.5% with SN12C renal; 79.7% in the assay on UO-31 renal; 140% in the assay on TK-10 renal; 98.9% in the assay with ACHN renal; 90.3% with CAKI-1 renal; 95.7% with A498 renal. In addition, the growth in the assay with CCRF-CEM leukemia was 106%; with MOLT-4 leukemia, 107%.

For `COc1cc2nc(Cl)nc(Nc3cccc(C4=Nc5c(N)nc(N)nc5NC(c5ccccc5)C4)c3)c2cc1OC` (stereo not given), the growth in the assay on HCT-15 colon was 48.6%; in the assay on HT29 colon it was 90.3%; in the assay on SNB-75 CNS, 75%; with SNB-19 CNS, 95.6%; with U251 CNS it was 60.4%; with PC-3 prostate it was 75.1%. The growth was 73.6% with SK-MEL-5 melanoma; 91.3% with UACC-62 melanoma; 68% with LOX IMVI melanoma; 105% in the assay with SK-MEL-28 melanoma; 88.8% in the assay on SK-MEL-2 melanoma; 96.7% in the assay with EKVX NSCLC. Moreover, the growth was 93.4% with SN12C renal; 94.4% with UO-31 renal; 110% in the assay with TK-10 renal; 91.8% in the assay with ACHN renal; 96.1% in the assay with CAKI-1 renal; 88.9% with A498 renal. Besides, the figures for the growth in the assay on CCRF-CEM leukemia and with MOLT-4 leukemia were 34.8% and 54.5%, respectively.

Take `CC1(C)CC[C@]2(C(=O)N3CCOCC3)CC[C@]3(C)C(=CC[C@@H]4[C@@]5(C)C/C(=C/c6ccccn6)C(=O)C(C)(C)[C@@H]5CC[C@]43C)[C@@H]2C1`: the growth with HCT-15 colon was 52.1%; with HT29 colon it was 56.3%; in the assay with SNB-75 CNS it was 34.1%; in the assay on SNB-19 CNS it was 88%; in the assay with U251 CNS it was 80.7%; in the assay with PC-3 prostate it was 20.9%. For the same compound, the growth in the assay on SK-MEL-5 melanoma is 69.3%; with UACC-62 melanoma, 64.8%; in the assay with LOX IMVI melanoma, 55.9%; with SK-MEL-28 melanoma, 86.1%; in the assay on SK-MEL-2 melanoma, 82.9%; with EKVX NSCLC it was 56.1%. Also, the growth was 67.7% in the assay with SN12C renal; 42% with UO-31 renal; 70.2% with TK-10 renal; 76.9% in the assay on ACHN renal; 28.9% in the assay with CAKI-1 renal; -3.14% (active) in the assay with A498 renal. In addition, the growth in the assay with CCRF-CEM leukemia was 44.5%; in the assay on MOLT-4 leukemia, 25%.

With `N#Cc1cccc(NC(=O)c2cc(-c3ccc(F)cc3F)ccc2O)c1`, the growth was 6.97% (active) in the assay with HCT-15 colon; 94.9% in the assay on HT29 colon; 3.99% (active) in the assay on SNB-75 CNS; 11.4% in the assay with SNB-19 CNS; 10.9% with U251 CNS; 9.28% (active) in the assay on PC-3 prostate. In addition, the growth with SK-MEL-5 melanoma was -74.3% (active); with UACC-62 melanoma it was -12.9% (active); in the assay on LOX IMVI melanoma it was 1.22% (active); in the assay with SK-MEL-28 melanoma it was 25%; with SK-MEL-2 melanoma, 0.79% (active); with EKVX NSCLC it was 10.3%. In addition, the growth in the assay on SN12C renal was 4.45% (active); with UO-31 renal it was -14.2% (active); in the assay on TK-10 renal it was 19.3%; in the assay with ACHN renal, 5.79% (active); in the assay with CAKI-1 renal, -16.7% (active); in the assay on A498 renal, -33.1% (active). Further, the growth in the assay on CCRF-CEM leukemia is 20.1%; in the assay with MOLT-4 leukemia, 6.28% (active).

As to `CCCSc1nc(Nc2ccc(/C(C)=N\NC(N)=S)cc2)c(C#N)c(-c2ccccc2)n1`, the growth in the assay on HCT-15 colon is 66%; with HT29 colon, 60.3%; in the assay with SNB-75 CNS, 141%; with SNB-19 CNS, 83.1%; in the assay with U251 CNS, 73.1%; in the assay on PC-3 prostate it was 79.9%. For the same compound, the growth with SK-MEL-5 melanoma was 80.2%; in the assay on UACC-62 melanoma it was 97.1%; in the assay with LOX IMVI melanoma, 46.1%; in the assay with SK-MEL-28 melanoma it was 84.6%; with SK-MEL-2 melanoma, 87.9%; with EKVX NSCLC, 74.4%. Moreover, the growth with SN12C renal was 77.9%; in the assay on UO-31 renal, 46.9%; in the assay on TK-10 renal it was 95%; with ACHN renal, 35.4%; with CAKI-1 renal, 48.1%; with A498 renal it was 102%. The growth in the assay on CCRF-CEM leukemia was 69.3%; in the assay on MOLT-4 leukemia it was 52.8%.

Consider `CC(C)(C)c1ccc(C(=O)Nc2sc3c(c2C(N)=O)CCC(O)C3)cc1` (stereo not given), for which the growth was 6.55% (active) in the assay with HCT-15 colon; 2.76% (active) with HT29 colon; 98.1% in the assay on SNB-75 CNS; 64.9% in the assay on SNB-19 CNS; 54% in the assay with U251 CNS; 54.1% with PC-3 prostate. Besides, the growth was 38.5% with SK-MEL-5 melanoma; 39.4% with UACC-62 melanoma; -70% (active) with LOX IMVI melanoma; 49.3% in the assay on SK-MEL-28 melanoma; 80.3% in the assay on SK-MEL-2 melanoma; 62.9% with EKVX NSCLC. In addition, the growth was 74.8% with SN12C renal; 49.1% in the assay on UO-31 renal; 82.8% in the assay on TK-10 renal; 25.4% with ACHN renal; 5.67% (active) in the assay on CAKI-1 renal; 78% in the assay on A498 renal. Also, the growth was 53.1% in the assay on CCRF-CEM leukemia and 56.4% in the assay on MOLT-4 leukemia.

Take `NC(N)=Nc1ccc(Oc2cccc(Nc3ccc(Br)c(C(F)(F)F)c3)c2)cc1`: the growth is 69.9% in the assay with HCT-15 colon; 11.5% in the assay with HT29 colon; 27.1% in the assay with SNB-75 CNS; -15.9% (active) in the assay with SNB-19 CNS; -78.9% (active) in the assay on U251 CNS; 1.98% (active) in the assay on PC-3 prostate. Besides, the growth in the assay on SK-MEL-5 melanoma was 22.5%; with UACC-62 melanoma, 7.23% (active); in the assay on LOX IMVI melanoma, -97.1% (active); with SK-MEL-28 melanoma it was 58.3%; in the assay with SK-MEL-2 melanoma, 35.6%; in the assay on EKVX NSCLC it was 25.5%. The growth is -21.3% (active) with SN12C renal; 75.2% in the assay on UO-31 renal; 54.9% with TK-10 renal; 68.3% with ACHN renal; 39.8% with CAKI-1 renal; 0.698% (active) in the assay on A498 renal. Besides, the growth in the assay on CCRF-CEM leukemia is 3.83% (active); in the assay with MOLT-4 leukemia, 9.79% (active).

Regarding `NC(N)=Nc1ccc(Oc2cccc(Nc3ccc(Cl)c(C(F)(F)F)c3)c2)cn1`, the growth was -63.5% (active) in the assay with HCT-15 colon; -39.2% (active) in the assay on HT29 colon; 20.3% in the assay with SNB-75 CNS; -77% (active) with SNB-19 CNS; -82.2% (active) with U251 CNS; -89.4% (active) with PC-3 prostate. For the same compound, the growth with SK-MEL-5 melanoma was 26.7%; in the assay with UACC-62 melanoma it was -78.3% (active); in the assay on LOX IMVI melanoma, -83.8% (active); in the assay with SK-MEL-28 melanoma, -28.6% (active); with SK-MEL-2 melanoma, -17.7% (active); in the assay on EKVX NSCLC, -58.5% (active). For the same compound, the growth is -84.4% (active) in the assay with SN12C renal; 43.3% in the assay on UO-31 renal; 23.2% in the assay with TK-10 renal; 3.16% (active) in the assay on ACHN renal; -6.78% (active) with CAKI-1 renal; -7.17% (active) in the assay with A498 renal. Moreover, the growth is -7% (active) in the assay on CCRF-CEM leukemia and -39% (active) in the assay with MOLT-4 leukemia.
